Bioassay records deposited in PubChem BioAssay by National Center for Advancing Translational Sciences (NCATS).
Hits are enriched below; roughly 19% of the tested compounds scored in any of these assays.
HT1080 IDH1KD tx: qHTS for induction of synthetic lethality in tumor cells producing 2HG: qHTS for the HT-1080-IDH1KD cell line; HT-1080 IDH1 knockdown viability, ATP luminescence, 48 h; Potency, µM (top dose mostly 46.1 µM), for the others: top-dose activity, negative = toxicity, usual class: cytotoxic; actives 2% (n = 360,000); AID 686971, 2013;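 note: potency is the fitted concentration of half-maximal effect; 0% = DMSO wells and -100% = cell-free medium wells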
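Luminescent ATP read-out (CellTiter-Glo, 10 min at room temperature) after 48 h compound exposure at 37 °C gave viability of IDH1-knockdown HT-1080 cells. Activity was normalised to DMSO and cell-free wells, then fitted as concentration-response curves.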
TDP1 cell noCPT: qHTS for Inhibitors of human tyrosyl-DNA phosphodiesterase 1 (TDP1): qHTS in cells in absence of CPT | AID 686978, 2013 | actives 15% (n = 420,000) | Potency, µM (doses to about 46.2 µM), for inactives: top-dose activity change, negative = growth inhibition, hits mostly inhibitors | DT40 Tdp1-/- hTDP1 cells, no CPT, ATP luminescence, 48 h; note: potency is the fitted concentration of half-maximal effect; nearly all actives have a fitted effect of over 55% in size
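Luminescent ATP content (CellTiter-Glo) served as the growth readout. Knockout chicken DT40 cells expressing human TDP1 were exposed to compounds without camptothecin for a minimum 48 hr at 37 °C.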
HT1080-NT tox: qHTS for induction of synthetic lethality in tumor cells producing 2HG: qHTS for the HT-1080-NT fibrosarcoma cell line. actives 1.6% (n = 360,000). Potency, µM (series often up to 46.1 µM), for inactives: at the highest dose activity, negative = less viability, actives largely listed as cytotoxic. HT-1080-NT fibrosarcoma viability, CellTiter-Glo ATP luminescence, 48 h. AID 686970, 2013;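 note: NT is the 2HG producing partner of a matched IDH1 knockdown line; potency is the fitted concentration of half-maximal effect; 0% = DMSO-treated cells and -100% = media-only wells without cells; nearly all actives have a fitted effect of over 55% in size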
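Fibrosarcoma NT cells, 750 per well in 5% FBS RPMI, were exposed to compound for 48 hours. Viability: CellTiter-Glo luminescence.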
ELG1 DNA repair: qHTS screen for small molecules that inhibit ELG1-dependent DNA repair in human embryonic kidney (HEK293T) cells expressing luciferase-tagged ELG1. Potency, µM (doses to about 46.1 µM), inactives show top-dose activity change, negative = inhibition, most hits filed as inhibitors. AID 504467, 2011. HEK293T ELG1-luciferase reporter, luminescence, 16 h; DNA damage induced by 5-fluorouridine. actives 2.3% (n = 330,000); note: potency is the fitted concentration of half-maximal effect; nearly all actives have a fitted effect of over 55% in size
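In this reporter screen, reduction of luminescence relative to DMSO vehicle indicated activity. Compounds and 5-fluorouridine were added together to 2,000 cells per well, incubated for 16 hr at 37 °C, then developed with ONE-Glo.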
TDP1 cell CPT: qHTS for Inhibitors of human tyrosyl-DNA phosphodiesterase 1 (TDP1): qHTS in cells in presence of CPT; chicken DT40 Tdp1-/-;hTDP1 cells + 20 nM CPT, ATP luminescence, 48 h; Potency, µM (top dose mostly 46.2 µM), for the others: at the highest dose activity change, negative = growth inhibition, most hits filed as inhibitors; actives 12% (n = 420,000); AID 686979, 2013; note: potency is the fitted concentration of half-maximal effect; nearly all actives have a fitted effect of over 55% in size
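Cell growth measured by CellTiter-Glo luminescence after a minimum 48 h, 37 C compound exposure with 20 nM CPT in Tdp1-knockout DT40 cells stably expressing hTDP1, seeded 400/well; qHTS titration format.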
IL-1B inflam inh: qHTS for Inhibitors of Inflammasome Signaling: IL-1-beta AlphaLISA Primary Screen. activity change, % at 57.5 µM. actives 4.7% (n = 360,000). THP-1 LPS/ATP IL-1B secretion, AlphaLISA, 16 h; hits give low values; in the data active = activity change below about -50%; inconclusive = mostly about -30% to -49%
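Secreted IL-1B measured by AlphaLISA bead assay after 16 h compound exposure of THP-1 cells; compounds (final up to 57.5 uM) added 1 h before LPS (250 ng/mL) and ATP (1.25 mM) stimulation; lower signal means less secretion.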
* hit, by the source's call; u = inconclusive; x = no result shown. Unless noted, calls come from the whole dose curve; as a rule, active = well fitted curve in the direction sought with a large enough effect; inconclusive = small, poorly fitted or top-dose-only effect, or another doubt; inactive = no such curve, though single readings can be large; an effect the other way counts as inactive or inconclusive. Unless noted, % is set by controls: 0 for no effect and ±100 for the full control effect.

SMILES	HT1080 IDH1KD tx	TDP1 cell noCPT	HT1080-NT tox	ELG1 DNA repair	TDP1 cell CPT	IL-1B inflam inh
COc1ccc(N2CCN(CCCNC(=O)Cn3c(-c4cccs4)cc4ccccc43)CC2)cc1	x	23.1µM*	x	x	18.4µM*	x
CCCN1CCN(S(=O)(=O)c2c(C)[nH]c(C)c2C(=O)N2CCCCC2)CC1	24.6%	0.1%	12.9%	20.8%	-22.5%	3.5
CCCCOc1ccc(-c2nnc(-c3ccncc3)o2)cc1	2.3%	20.6µM*	7.7%	u	u	37.6
O=C(Nc1ccccc1)Nc1nnc(CSCc2ccccc2Cl)s1	u	u	u	u	20.6µM*	13.8
C=CCn1c(-c2ccccc2OC)n[nH]c1=S	0.7%	-3.7%	11.6%	6.9%	-24.8%	17.8
O=C1N=C(N2CCCC2)S/C1=C\C=C\c1ccccc1	0.1%	-28.1%	-0.5%	u	-3.2%	2.8
Cn1nc(C(=O)NNC(=O)c2cccc(Cl)c2)ccc1=O	2.0%	0.0%	5.3%	8.6%	12.9%	5.9
COCCCN(C(=O)CCSc1ccc(F)cc1)c1c(N)n(Cc2ccccc2)c(=O)[nH]c1=O	0.2%	11.6%	2.5%	17.9%	u	-7.6
COC(=O)c1c(NC(=O)CN2CCN(Cc3ccc4c(c3)OCO4)CC2)sc(C)c1C	u	u	u	8.2µM*	u	-75.9*
CC1CCc2cc(F)cc3c2N1C(=O)C(C(=O)Nc1cnccn1)C3=O (configuration not stated)	x	0.794µM*	x	x	1µM*	x
NS(=O)(=O)c1ccc(CCNc2ccnc3cc(Cl)ccc23)cc1	-15.0%	14.6µM*	-4.2%	4.5%	u	2.2
CC(C)OC(=O)c1ccc(NCc2cc(O)ccc2O)cc1	18.4µM*	2.31µM*	20.6µM*	x	1.16µM*	-100.5*
CCC1CN(C(=O)Nc2cc(Cl)c(OC)cc2OC)c2ccccc2O1 (configuration not stated)	x	-2.2%	x	x	12.3%	x
O=C(NCCN1CCN(S(=O)(=O)c2ccc([N+](=O)[O-])cc2)CC1)C(=O)Nc1ccccc1	2.4%	2.0%	18.7%	0.0%	-14.1%	17.1
COc1ccc(C(=O)NCCCNC(=O)c2ccc(C)nc2)cc1	7.8%	-17.5%	1.5%	17.3%	4.4%	5.1
CCOC(=O)C1=C(C)NC(SC)=NC1c1ccc(OC)cc1 (configuration not stated)	0.0%	-19.9%	-0.6%	-1.9%	-1.4%	-50.4*
NS(=O)(=O)c1ccc(NC(=O)/C=C/c2ccc(S(=O)(=O)NCc3ccco3)cc2)cc1	-28.3%	u	-21.8%	-2.5%	-26.2%	-52.0*
COc1ccc(F)c(CN2CCC(CO)(Cc3cccc(C(F)(F)F)c3)CC2)c1	-25.4%	u	u	-11.0%	u	u
Cc1ccc(S(=O)(=O)N(C)Cc2ccc(C(=O)N/N=C/c3ccc(OC(F)F)cc3OC(F)F)cc2)cc1	-26.6%	23.1µM*	5.2%	u	u	6.9
CC(C)(C)OC(=O)N1CCN(CCNC(=O)c2ccccc2)CC1	8.9%	-0.9%	6.8%	u	-10.9%	23.6
COc1ccc2c(c1)CCC1C2CC[C@@]2(C)C(O)CCC12 (some centres not stated)	x	-3.2%	x	x	-20.6%	x
COc1ccc(S(=O)(=O)c2nnn(-c3cc(Cl)c(OC)cc3OC)c2C)cc1	x	-18.8%	x	x	-3.5%	x
Cc1cc(C(=O)C(C)Cl)c(C)n1Cc1ccco1 (configuration not stated)	-3.6%	u	-26.4%	-5.6%	u	u
CC1(C(=O)NS(=O)(=O)c2cccc(F)c2)CCN1C(=O)c1ccccc1 (configuration not stated)	20.4%	-0.9%	5.1%	x	-6.9%	21.7
COc1cccc2c1Oc1ncccc1N(C(=O)CCC(=O)NCCC(C)C)C2	x	-19.4%	x	x	-25.7%	x
SMILES	HT1080 IDH1KD tx	TDP1 cell noCPT	HT1080-NT tox	ELG1 DNA repair	TDP1 cell CPT	IL-1B inflam inh
CCOC(=O)c1c(C)[nH]c(C)c1S(=O)(=O)N(C)CC(=O)N1CCN(c2ccc(OC)cc2)CC1	0.0%	-10.0%	10.8%	0.8%	4.9%	7.2
COc1cccc(NC(=O)CN(C)C(=O)c2ccc3c(c2)C(=O)N(CCC(C)C)C3=O)c1	0.0%	-7.3%	-2.1%	-22.8%	-23.0%	20.6
O=C(CCCn1c(SCC(=O)NCC2CCCO2)nc2ccccc2c1=O)NCc1ccccc1 (configuration not stated)	4.2%	-24.3%	1.1%	-8.9%	6.5%	-26.7
COCCNC(=O)[C@H](C)[C@H]1C[C@]1(C)[C@H](NC(=O)OCc1ccccc1)c1ccccc1	4.4%	u	5.4%	-6.4%	u	9.9
CCOC(=O)/C(C#N)=C1/C(=O)N(Cc2ccccc2)c2ccccc21	-13.8%	5.17µM*	-3.5%	-16.2%	7.31µM*	-11.9
COc1ccc(-c2nc(NC(=O)c3[nH]c(C)c(C(C)=O)c3C)sc2C)cc1	u	u	u	u	u	-81.8*
CN1CCN(C(=O)Cn2c(-c3cccs3)cc3cc(Cl)ccc32)CC1	x	23.1µM*	x	x	u	x
COc1cccc(N2CCN(Cc3nc4scc(-c5ccccc5)c4c(=O)[nH]3)CC2)c1	11.6µM*	5.17µM*	13µM*	u	5.17µM*	33.0
Cc1ccc(Cl)cc1NS(=O)(=O)c1ccc(N2CCCCS2(=O)=O)cc1	x	11.6µM*	x	x	u	x
CS(=O)(=O)Nc1cccc(NC(=O)C2Cc3c(-c4ccco4)ccnc3O2)c1 (configuration not stated)	u	13µM*	18.4µM*	x	u	0.0
